# Source: PubChem BioAssay
# Pf Dd2 inh: P. falciparum Dd2 growth inhibitors, primary screen, SYBR Green fluorescence, single dose replicates; 72 h; stronger effect = lower value; 94,000 tested, 2.3% active; activity change, % at 10 µM; in the data active means activity change below about -80%; inconclusive means no clear call, values can overlap the other calls
# T cruzi growth-1: T. cruzi intracellular proliferation inhibitors, primary screen, cell-based, beta-gal Tulahuen parasites, NIH3T3 host, luminescence | AID 624255, 2012 | T. cruzi beta-gal in NIH3T3, GalScreen luminescence, 90 h | inhibition, % at 8.34 µM | 77,000 tested, 5.9% active;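 active means mean inhibition above about 93%, with at least 55% of replicates each passing it, limit read from the data, passing the limit was not always enough; inconclusive means only one of those two conditions holds; inactive means neither condition holds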
# C diff growth: C. difficile growth inhibitors, primary screen, HTS | Clostridium difficile clinical isolate growth, OD600, 24 h; stronger effect = lower value | growth activity, negative = inhibition, % at 16 µg/mL (by protocol) | 86,000 tested, 0.25% active | AID 1259249, 2017;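 active means mean growth activity at or below -80% and every replicate also at or below -80%; inconclusive means mean at or below -80% but some replicate above -80%; inactive means mean growth activity above -80%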;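 further: 0% = DMSO wells and -100% = levofloxacin 16 µg/mL wells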
# T cruzi growth-2: T. cruzi intracellular proliferation inhibitors, confirmation, cell-based, NIH3T3 host, beta-gal parasite, luminescence, cherry-pick | inhibition, % at 8.35 µM | shares compounds with T cruzi growth-1 | AID 651739, 2012 | 5,600 tested, 72% active | T. cruzi beta-gal in NIH3T3, GalScreen luminescence, 90 h;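 active means mean replicate inhibition above about 95% and at least 55% of replicates individually reaching it, limit read from the data; inconclusive means only one of the two criteria is met; inactive means neither criterion is met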
# T cruzi growth-3: inhibitors of intracellular T. cruzi replication, confirmation, NIH3T3 host cells, beta-gal parasites, cherry-pick, set 2 | shares compounds with T cruzi growth-1 | T. cruzi beta-gal in NIH3T3, GalScreen luminescence, 90 h | inhibition, % at 2.09 µM | 5,600 tested, 21% active;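 active means mean inhibition above about 95%, with at least 55% of replicates also reaching it, limit read from the data; inconclusive means meets just one of the two conditions; inactive means meets neither condition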;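 further: plate controls were neutral control median for no effect and positive control median for full effect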
# 3T3 cytotox: cytotoxicity in mouse NIH/3T3 fibroblasts, confirmation, cytotoxicity control for T. cruzi proliferation inhibitor project, cell-based, cherry-pick, single point | cytotoxicity (signal decrease), % at 8.35 µM | shares compounds with T cruzi growth-1 | 5,600 tested, 14% active | NIH/3T3 viability, CellTiter-Glo ATP luminescence, 90 h | AID 651742, 2012;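 active means mean signal decrease across replicates above about 35% based on untreated-well scatter, with enough replicates individually passing, limit read from the data; inconclusive means no rule stated though some were filed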;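 further: 0% = median of neutral control wells and 100% = median of positive control wells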
# NIH3T3 tox 2: NIH/3T3 fibroblast cytotoxicity, confirmation, cytotoxicity control, cell-based, cherry-pick, single point, set 2; NIH/3T3 viability, CellTiter-Glo ATP luminescence, 90 h; 5,600 tested, 56% active; inhibition, % at 24.9 µM; shares compounds with T cruzi growth-1;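 active means mean loss of cell viability signal at or above a set limit, and enough replicates individually reaching it; inconclusive means meets only the mean limit or only the replicate share; inactive means meets neither condition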;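 further: 0% = median of neutral control wells and 100% = median of positive control wells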
# Active calls of the source: *; ? = inconclusive; . = no result shown. Rows were chosen to be rich in hits. Some 6.7% of all compounds tested hit in one or more screens of this group.
SMILES,Pf Dd2 inh,T cruzi growth-1,C diff growth,T cruzi growth-2,T cruzi growth-3,3T3 cytotox,NIH3T3 tox 2
COc1ccc(C#Cc2ccc3c(c2)O[C@H](CN(C)C)[C@@H](C)CN([C@@H](C)CO)S3(=O)=O)cc1,-51,?,1,109*,77,15,103*
O=C(C[C@H]1CC[C@H]2[C@@H](COC[C@@H](O)CN2S(=O)(=O)c2ccc(Cl)cc2)O1)NCc1ccc(Cl)c(Cl)c1,2,104*,.,100*,41,29,55*
C[C@@H]1CN([C@H](C)CO)C(=O)Cc2cc(NC(=O)C3CC3)ccc2O[C@H]1CN(C)Cc1ccc(C(F)(F)F)cc1,-1,72,0,.,.,.,.
C[C@@H]1CCCCO[C@@H](CN(C)Cc2ccc(Cl)c(Cl)c2)[C@H](C)CN([C@@H](C)CO)C(=O)c2cc(N(C)C)ccc2O1,-34,.,15,.,.,.,.
CN1CCN(C(=O)C[C@H]2CC[C@@H](NC(=O)Cc3ccccn3)[C@H](CO)O2)CC1,1,2,.,.,.,.,.
O=C(C[C@H]1CC[C@H]2[C@@H](COC[C@H](O)CN2S(=O)(=O)c2cccc(Cl)c2)O1)Nc1ccc(-c2ccccc2)cc1,-17,90,2,.,.,.,.
COc1ccccc1CN1CC[C@@H]2[C@H](CO)Nc3ccc(-c4cccc(F)c4)cc3[C@@H]21,-64,38,-3,.,.,.,.
C[C@@H]1CN([C@H](C)CO)C(=O)c2cc(-c3ccncc3)cnc2O[C@@H]1CN(C)C(=O)NC1CCCC1,13,.,1,.,.,.,.
CCC(=O)N(C)C[C@H]1Oc2cc(-c3ccc(C#N)cc3)ccc2S(=O)(=O)N([C@@H](C)CO)C[C@H]1C,-20,35,0,.,.,.,.
Cc1ccc(S(=O)(=O)N(C)C[C@H]2Oc3ccc(NS(=O)(=O)c4ccc(Cl)cc4)cc3C(=O)N([C@H](C)CO)C[C@H]2C)cc1,11,100*,-3,96*,13,28,36*
CO[C@H]1CN(C)C(=O)c2cc(NC(=O)c3nc4ccccc4s3)ccc2OC[C@H](C)N(Cc2ccncc2)C[C@@H]1C,.,100*,-9,98*,67,13,42*
C[C@@H]1CN([C@@H](C)CO)S(=O)(=O)c2ccc(C#CCN(C)C)cc2O[C@H]1CN(C)Cc1ccc(F)cc1,-77,113*,6,?,91,51*,103*
O=C(c1cccc(F)c1)N1CCCCN2[C@H](C1)[C@@H](c1ccc(-c3ccccc3)cc1)[C@@H]2CO,21,62,9,.,.,.,.
C[C@@H]1CN([C@@H](C)CO)C(=O)Cc2cc(NC(=O)Nc3ccc(C(F)(F)F)cc3)ccc2O[C@@H]1CN(C)Cc1ccc(C(=O)Nc2ccccc2N)cc1,-4,76,5,.,.,.,.
C[C@H](CO)N1C[C@H](C)[C@H](CN(C)C(=O)Nc2ccc(F)cc2)Oc2c(NC(=O)Nc3cccc4ccccc34)cccc2C1=O,-77,?,-6,109*,94,37*,95*
COCC#Cc1cnc2c(c1)C(=O)N([C@H](C)CO)C[C@H](C)[C@@H](CN(C)Cc1ccc(F)cc1)O2,6,18,-10,.,.,.,.
C[C@@H]1CN([C@@H](C)CO)S(=O)(=O)c2ccc(/C=C/c3ccccc3)cc2O[C@H]1CN(C)C(=O)NC1CCCCC1,-17,.,13,.,.,.,.
CCc1cnc(N2[C@@H](C#N)[C@@H](c3ccccc3)[C@@H]2CO)s1,15,-3,-7,.,.,.,.
C[C@@H]1CN([C@H](C)CO)S(=O)(=O)c2ccc(C#Cc3ccccc3)cc2O[C@@H]1CN(C)S(=O)(=O)c1ccccc1F,-77,122*,-1,105*,106*,25,52*
C/C=C/c1ccc2c(c1)O[C@H](CN(C)Cc1cccc(F)c1)[C@@H](C)CN([C@@H](C)CO)S2(=O)=O,-20,.,28,.,.,.,.
C[C@@H]1CCCCO[C@@H](CN(C)Cc2ccncc2)[C@@H](C)CN([C@H](C)CO)C(=O)c2cc(NC(=O)CCC(F)(F)F)ccc2O1,8,-26,-1,.,.,.,.
O=C(CN1CCOCC1)N1CCCCN2[C@H](CO)[C@H](c3ccc(/C=C/c4ccccc4)cc3)[C@@H]2C1,-9,106*,-12,108*,86,40*,41*
CCCN(C)C[C@@H]1Oc2ncc(C#Cc3ccccc3OC)cc2C(=O)N([C@H](C)CO)C[C@@H]1C,-75,.,7,.,.,.,.
Cc1noc(C)c1S(=O)(=O)N(C)C[C@H]1OCCCC[C@@H](C)Oc2ccc(NS(=O)(=O)c3cccs3)cc2C(=O)N([C@@H](C)CO)C[C@@H]1C,-57,.,-4,.,.,.,.
OC[C@H]1[C@H](c2ccc(Br)cc2)[C@@H]2CN(Cc3ccccn3)CCCCN12,-12,109*,-1,?,55,3,3
SMILES,Pf Dd2 inh,T cruzi growth-1,C diff growth,T cruzi growth-2,T cruzi growth-3,3T3 cytotox,NIH3T3 tox 2
CCC(=O)N(CC1CCC1)C[C@H]1[C@H](c2ccccc2)[C@@H](CO)N1C(C)=O,-6,73,-7,.,.,.,.
C[C@@H]1CCCCO[C@H](CN(C)C(=O)Nc2ccc(C(F)(F)F)cc2)[C@@H](C)CN([C@@H](C)CO)C(=O)c2cc(NC(=O)CCC(F)(F)F)ccc2O1,-73,94,-3,.,.,.,.
C[C@H]1CN([C@@H](C)CO)C(=O)c2cc(C#CC3CC3)cnc2O[C@H]1CN(C)C(=O)C1CCCCC1,-18,53,.,.,.,.,.
O=C(Nc1ccc(F)cc1)N[C@@H]1C[C@@H]2O[C@@H](CO)CC[C@@H]2O[C@@H]1CCc1ccc(C2=CCCC2)cc1,16,.,-5,.,.,.,.
Cc1ccc(S(=O)(=O)Nc2ccc3c(c2)C(=O)N([C@H](C)CO)C[C@H](C)[C@H](CN(C)C(=O)Nc2cccc4ccccc24)OCCCC[C@@H](C)O3)cc1,-60,62,-4,.,.,.,.
C[C@H]1CCCCO[C@H](CN(C)S(=O)(=O)c2ccccc2)[C@@H](C)CN([C@@H](C)CO)C(=O)c2cc(NC(=O)Nc3ccc(C(F)(F)F)cc3)ccc2O1,-68,?,1,109*,117*,7,4
CO[C@@H]1CN(C)C(=O)c2cc(NC(=O)Nc3cc(Cl)cc(Cl)c3)ccc2OC[C@@H](C)NC[C@@H]1C,.,24,.,.,.,.,.
